Among the data in PubChem BioAssay (Tox21) are Potency and max activation values, retold here.

The target in experiment [1] is Thyrotropin-releasing hormone receptor (Homo sapiens) (UniProt P34981). Nature of the experiment: qHTS assay to identify small molecule agonists of the thyrotropin-releasing hormone receptor (TRHR) signaling pathway (AID 1346891; calls by dose curve; also: potency is read from the fitted curve at half-maximal effect;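 as to activation: HEK293 cells expressing TRHR with calcium dye readout; series mostly up to about 58 µM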). The gist of the method:
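Overnight-plated (18 h, 37 °C, 5% CO2) TRHR-Hek293 cells; 2 h calcium dye at 37 °C; compound in DMSO; 3-min kinetic fluorescence read.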
For orientation: Quantitative high-throughput screening tests each substance at several concentrations.

Experiment [2] is described as follows: Human pregnane X receptor (PXR) small molecule agonists, qHTS cell viability counter screen (AID 1346977). Also: nearly all actives have a fitted effect of over 50% in size. Also: potency is read from the fitted curve at half-maximal effect. A digest of the protocol: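 After a 5hr pre-incubation, PXR-Luc HepG2 cells received compounds plus positive control in DMSO and were kept 24hr at 37C. Cell viability was quantified by fluorescence from CellTiter-Fluor added for the final hour.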
A short description of experiment [3]: Caspase-3/7 induction in HepG2 cells by small molecules, qHTS assay (AID 1346978). Also: nearly all actives have a fitted effect of over 15% in size. The gist of the method:
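Wild-type HepG2 cells, 2,000/well, settled 5 hr at 37 C and 5% CO2, then compound-treated for 17 hr; caspase-3/7 activity read by luminescent Caspase-Glo 3/7 after 30 min at room temperature.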

Experiment [4] is described as follows: Caspase-3/7 induction in CHO-K1 cells by small molecules, qHTS cell viability counter screen (AID 1346979). Also: nearly all actives have a fitted effect of over 35% in size. Also: potency is read from the fitted curve at half-maximal effect. The gist of the method:
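Multiplexed with Caspase-Glo 3/7 in CHO-K1 cells, this counter screen added CellTiter-Fluor after 16hr of compound exposure and recorded fluorescence 1hr later.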

Experiment [5] can be described thus: Caspase-3/7 induction in CHO-K1 cells by small molecules, qHTS assay (AID 1346980). Also: nearly all actives have a fitted effect of over 15% in size. A digest of the protocol: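 Wild-type CHO-K1 cells exposed to compounds for 17hr at 37 C, 5% CO2. Caspase-3/7 activity then measured by Caspase-Glo 3/7 luminescence after 30min at room temperature.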
A short description of experiment [6]: Caspase-3/7 induction in HepG2 cells by small molecules, qHTS cell viability counter screen (AID 1346981). Also: nearly all actives have a fitted effect of over 30% in size. Also: potency is read from the fitted curve at half-maximal effect. The gist of the method: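 Treatment of HepG2 cells with DMSO-delivered compounds ran 16 hr at 37 C following a 5-hr pre-incubation of 2,000 cells/well. CellTiter-Fluor fluorescence, read after 1 hr, served as the viability measure in a qHTS format.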
The target of experiment [7] is Nuclear receptor subfamily 1 group I member 2 (Homo sapiens) (UniProt O75469). The experiment in a line: Human pregnane X receptor (PXR) small molecule agonists, qHTS assay (AID 1346982). Also: nearly all actives have a fitted effect of over 35% in size. Also: potency is read from the fitted curve at half-maximal effect. The gist of the method: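 Stable HepG2 line reporting PXR-mediated CYP3A4 expression via luciferase. Treatment: 24 hr with compounds in DMSO at 37 C. Detection: ONE-Glo luminescence.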

The target of experiment [8] is Acetylcholinesterase (Homo sapiens) (UniProt P22303). The experiment in a line: Acetylcholinesterase (AChE) small molecule antagonists: colormetric cell-based qHTS assay (AID 1347395; calls by dose curve; also: nearly all actives have a fitted effect of over 30% in size). The gist of the method: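 In this cell-based qHTS, attached SH-SY5Y cells were treated with test chemicals for 30 min, after which acetylthiocholine hydrolysis was followed by DTNB colour development over 90 min at 37 C.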

Experiment [9] has the same target. Nature of the experiment: Acetylcholinesterase (AChE) small molecule antagonists: enzyme-based qHTS assay (AID 1347397; calls by dose curve; also: nearly all actives have a fitted effect of over 55% in size). The following applies: Potency: AChE enzyme activity inhibition. A digest of the protocol: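 Colorimetric DTNB read-out of thiocholine released from acetylthiocholine by recombinant human AChE (50 mU/mL as dispensed). Compounds were preincubated 30 min at RT before substrate/DTNB addition, with a 10 min RT reaction.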

For experiment [10] the target is unchanged. The experiment in a line: Acetylcholinesterase (AChE) small molecule antagonists: fluorescence cell-based qHTS assay (AID 1347398; calls by dose curve; also: nearly all actives have a fitted effect of over 50% in size). The following applies: Potency: AChE activity. A digest of the protocol: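 SH-SY5Y, 2,000 cells/well, attached overnight; cmpd 30 min 37 C; acetylthiocholine/Thiolite Green cocktail 40 min RT; fluorescence Ex/Em 490/520 nm.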

Experiment [11] shares this target. Nature of the experiment: Acetylcholinesterase (AChE) small molecule antagonists: enzyme-based qHTS assay with human liver microsomes (AID 1347399; calls by dose curve; also: nearly all actives have a fitted effect of over 60% in size). As to conditions: Potency: qHTS inhibition. A digest of the protocol:
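Recombinant human AChE (50 mU/mL in the enzyme mix) and human liver microsomes (0.25 mg/mL final) were preincubated with compound and NADPH (0.25 mg/mL final) for 30 min at 37 C. Acetylthiocholine/DTNB was then added; thiocholine was read colorimetrically after 10 min at room temperature.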

Experiment [12] has as its target Cytochrome P450 2C19 (Homo sapiens) (UniProt P33261). The experiment in a line: Cytochrome P450 Family 2 Subfamily C Member 19 (CYP2C19) small molecule antagonists: luciferase reporter qHTS assay (AID 1671197). Also: nearly all actives have a fitted effect of over 65% in size. Also: potency is read from the fitted curve at half-maximal effect. A digest of the protocol: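 First, compounds are pinned into enzyme-substrate mix and held 10 min at room temperature. Second, NADPH regeneration solution is added and plates incubate 1 h at 37C. Third, detection reagent is added and luminescence read after 20 min.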
For orientation: A reporter such as luciferase makes a cellular process visible.

The target in experiment [13] is Cytochrome P450 1A2 (Homo sapiens) (UniProt P05177). Nature of the experiment: Cytochrome P450 Family 1 Subfamily A Member 2 (CYP1A2) small molecule antagonists: luciferase reporter qHTS assay (AID 1671199). Also: nearly all actives have a fitted effect of over 50% in size. Also: potency is read from the fitted curve at half-maximal effect. The gist of the method: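 Read-out is luminescence from luciferin detection reagent (20 min) proportional to CYP1A2 activity; compounds in DMSO preincubated 10 min with enzyme and proluciferin substrate, then NADPH regeneration solution, 1 h, room temperature.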

The target of experiment [14] is Voltage-gated inwardly rectifying potassium channel KCNH2 (Homo sapiens) (UniProt Q12809). Nature of the experiment: Human Ether-a-go-go-Related Gene (hERG) channel small molecule antagonists: fluorescence cell-based qHTS assay (AID 1671200). Also: nearly all actives have a fitted effect of over 50% in size. Also: potency is read from the fitted curve at half-maximal effect. A digest of the protocol: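 Cell line hERG-U2OS; dye FluxOR II, 1 h RT dark; Tl+ stimulus; ex 480/em 540 nm, read each second for 2 min.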
(Block of hERG is tested as a sign of cardiac risk.)

Experiment [15] addresses Cytochrome P450 3A4 (Homo sapiens) (UniProt P08684). The experiment in a line: Cytochrome P450 Family 3 Subfamily A Member 4 (CYP3A4) small molecule antagonists: luciferase reporter qHTS assay (AID 1671201). Also: nearly all actives have a fitted effect of over 50% in size. Also: potency is read from the fitted curve at half-maximal effect. The gist of the method: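 Room-temperature assay throughout: 10 min compound–enzyme/substrate preincubation, 1 h reaction after NADPH regeneration solution, 20 min detection. Luciferin formed from proluciferin substrate is quantified by luminescence.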

The target of experiment [16] is Cytochrome P450 2C9 (Homo sapiens) (UniProt P11712). Nature of the experiment: Cytochrome P450 Family 2 Subfamily C Member 9 (CYP2C9) small molecule antagonists: luciferase reporter qHTS assay (AID 1671198). Also: nearly all actives have a fitted effect of over 50% in size. Also: potency is read from the fitted curve at half-maximal effect. A digest of the protocol: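 P450-Glo proluciferin substrate with CYP2C9 enzyme; 10 min RT preincubation, then NADPH regeneration 1 h at 37C; luciferin detection reagent 20 min RT, luminescence in relative luminescence units.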

Experiment [17] addresses Cytochrome P450 2D6 (Homo sapiens) (UniProt P10635). Nature of the experiment: Cytochrome P450 Family 2 Subfamily D Member 6 (CYP2D6) small molecule antagonists: luciferase reporter qHTS assay (AID 1671196). Also: nearly all actives have a fitted effect of over 50% in size. Also: potency is read from the fitted curve at half-maximal effect. A digest of the protocol:
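Chemicals tested for interference with CYP2D6 activity; proluciferin substrate, NADPH regeneration, 1 h at room temperature, luminescent detection.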

The target in experiment [18] is Nuclear receptor subfamily 1 group I member 2 (Rattus norvegicus) (UniProt Q9R1A7). The experiment in a line: Rat pregnane X receptor (rPXR) activation by small molecules, qHTS assay (AID 1346983). Also: nearly all actives have a fitted effect of over 20% in size. As to conditions: rPXR luciferase reporter cells, One-Glo luminescence, 24 h; max activation: hits give high values. The gist of the method: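 Cell-based rPXR activation assay: rPXR cells, 2,000 per well, rested 5hr at 37 C, then exposed to compounds in DMSO for 24 hr at 37 C. Luciferase activity read by One-Glo luminescence after 30 min at room temperature.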

For experiment [19], the target named is Nuclear receptor subfamily 1 group I member 2 (Homo sapiens) (UniProt O75469). The experiment in a line: CYP3A4 induction through human pregnane X receptor (PXR) by small molecules, qHTS assay (AID 1346984). Also: nearly all actives have a fitted effect of over 40% in size. A digest of the protocol:
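After 24 h at 37C with compound, DPX-2 cells (HepG2, co-transfected PXR response element and CYP3A4 promoter-luciferase) got 3uM final P450-Glo Luciferin-IPA for 3 h; One-Glo luminescence followed.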

Experiment [20] shares this target. Nature of the experiment: Human pregnane X receptor (PXR) activation by small molecules, qHTS assay (AID 1346985). Also: nearly all actives have a fitted effect of over 40% in size. The gist of the method:
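DPX-2 cells (HepG2 co-transfected with a PXR response element and a CYP3A4-promoter luciferase construct) were seeded at 2,000 per well, rested 5 hr at 37C, then exposed to DMSO-dissolved compounds for 24 hr. Activation was read as luciferase luminescence.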

Unmarked numbers belong to inactive results. Records with an inconclusive call do not appear. Active and inactive are the calls of the source. Unless noted, calls follow the shape of the dose curve; as a rule, active = well fitted curve in the direction sought with a large enough effect in the repeat runs; inconclusive = weak or mixed curves; inactive = no such curve, though single readings can be large; an effect the other way counts as inactive or inconclusive.
% is scaled to controls: 0 for no effect and ±100 for the full control effect.

Chain of Thyrotropin-releasing hormone receptor (Homo sapiens) (P34981 whole entry, looked up): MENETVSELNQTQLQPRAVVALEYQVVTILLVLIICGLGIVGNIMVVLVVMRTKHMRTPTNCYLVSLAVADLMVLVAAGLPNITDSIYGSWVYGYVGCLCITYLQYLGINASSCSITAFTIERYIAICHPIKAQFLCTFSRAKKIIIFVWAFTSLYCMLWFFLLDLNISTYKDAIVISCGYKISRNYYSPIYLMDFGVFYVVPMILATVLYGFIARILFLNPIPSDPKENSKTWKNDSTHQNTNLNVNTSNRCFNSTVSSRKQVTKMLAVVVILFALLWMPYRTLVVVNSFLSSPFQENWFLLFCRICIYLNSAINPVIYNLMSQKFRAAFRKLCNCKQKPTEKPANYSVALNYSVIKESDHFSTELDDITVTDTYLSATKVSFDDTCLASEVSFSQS
Chain of Acetylcholinesterase (Homo sapiens) (P22303 whole entry, looked up): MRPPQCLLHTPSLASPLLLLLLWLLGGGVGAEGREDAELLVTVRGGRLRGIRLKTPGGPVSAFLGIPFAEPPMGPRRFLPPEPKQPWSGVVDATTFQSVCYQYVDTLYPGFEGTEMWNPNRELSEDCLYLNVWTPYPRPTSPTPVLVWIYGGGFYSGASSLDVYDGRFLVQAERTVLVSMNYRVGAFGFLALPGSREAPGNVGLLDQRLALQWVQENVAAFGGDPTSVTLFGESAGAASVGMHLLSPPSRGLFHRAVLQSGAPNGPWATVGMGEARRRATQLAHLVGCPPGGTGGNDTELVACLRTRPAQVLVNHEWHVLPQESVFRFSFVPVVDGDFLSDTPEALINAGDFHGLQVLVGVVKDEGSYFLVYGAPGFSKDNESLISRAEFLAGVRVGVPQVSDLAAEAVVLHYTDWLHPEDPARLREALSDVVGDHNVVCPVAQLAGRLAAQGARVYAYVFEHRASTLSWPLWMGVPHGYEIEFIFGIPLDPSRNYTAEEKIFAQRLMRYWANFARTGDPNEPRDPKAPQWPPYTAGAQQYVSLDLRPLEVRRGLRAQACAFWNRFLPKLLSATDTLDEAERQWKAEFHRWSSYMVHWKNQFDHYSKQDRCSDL
Chain of Cytochrome P450 2C9 (Homo sapiens) (P11712 whole entry, looked up): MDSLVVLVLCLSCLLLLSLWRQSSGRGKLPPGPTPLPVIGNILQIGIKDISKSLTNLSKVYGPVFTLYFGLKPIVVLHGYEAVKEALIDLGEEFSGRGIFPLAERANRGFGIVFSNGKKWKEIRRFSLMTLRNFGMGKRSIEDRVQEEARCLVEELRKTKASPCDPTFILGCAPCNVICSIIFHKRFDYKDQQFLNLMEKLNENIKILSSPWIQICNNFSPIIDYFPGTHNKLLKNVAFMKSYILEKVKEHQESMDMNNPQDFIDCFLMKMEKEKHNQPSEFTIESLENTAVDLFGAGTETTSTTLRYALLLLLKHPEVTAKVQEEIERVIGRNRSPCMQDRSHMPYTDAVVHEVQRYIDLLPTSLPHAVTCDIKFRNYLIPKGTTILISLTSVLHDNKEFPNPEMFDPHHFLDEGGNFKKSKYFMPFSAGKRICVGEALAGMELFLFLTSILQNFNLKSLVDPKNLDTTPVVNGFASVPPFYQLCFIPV
Chain of Cytochrome P450 2D6 (Homo sapiens) (P10635 whole entry, looked up): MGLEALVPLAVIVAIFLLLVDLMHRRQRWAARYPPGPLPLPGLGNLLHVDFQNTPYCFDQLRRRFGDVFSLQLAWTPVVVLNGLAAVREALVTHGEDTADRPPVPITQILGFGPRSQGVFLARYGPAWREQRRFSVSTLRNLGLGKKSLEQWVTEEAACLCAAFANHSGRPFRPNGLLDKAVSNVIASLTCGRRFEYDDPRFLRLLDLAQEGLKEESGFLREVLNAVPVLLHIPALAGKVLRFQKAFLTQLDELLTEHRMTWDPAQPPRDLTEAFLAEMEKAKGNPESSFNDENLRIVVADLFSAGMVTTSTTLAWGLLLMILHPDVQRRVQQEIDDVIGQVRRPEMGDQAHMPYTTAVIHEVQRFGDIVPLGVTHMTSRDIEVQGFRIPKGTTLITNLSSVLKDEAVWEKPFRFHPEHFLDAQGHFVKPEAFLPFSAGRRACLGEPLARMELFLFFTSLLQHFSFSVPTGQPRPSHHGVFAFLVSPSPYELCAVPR
Chain of Cytochrome P450 2C19 (Homo sapiens) (P33261 whole entry, looked up): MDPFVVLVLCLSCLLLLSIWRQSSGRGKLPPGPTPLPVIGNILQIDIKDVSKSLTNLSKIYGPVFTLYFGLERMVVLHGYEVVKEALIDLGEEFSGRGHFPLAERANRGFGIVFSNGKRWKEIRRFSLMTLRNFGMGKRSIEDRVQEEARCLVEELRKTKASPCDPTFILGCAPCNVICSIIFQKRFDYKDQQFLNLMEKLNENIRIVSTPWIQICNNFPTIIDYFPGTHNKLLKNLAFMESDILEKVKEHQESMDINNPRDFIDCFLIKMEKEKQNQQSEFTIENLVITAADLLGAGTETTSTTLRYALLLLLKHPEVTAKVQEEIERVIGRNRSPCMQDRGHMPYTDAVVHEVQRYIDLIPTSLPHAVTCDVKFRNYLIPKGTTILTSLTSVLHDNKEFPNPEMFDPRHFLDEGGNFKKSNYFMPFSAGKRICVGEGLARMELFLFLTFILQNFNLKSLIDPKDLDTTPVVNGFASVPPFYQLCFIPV
Chain of Cytochrome P450 1A2 (Homo sapiens) (P05177 whole entry, looked up): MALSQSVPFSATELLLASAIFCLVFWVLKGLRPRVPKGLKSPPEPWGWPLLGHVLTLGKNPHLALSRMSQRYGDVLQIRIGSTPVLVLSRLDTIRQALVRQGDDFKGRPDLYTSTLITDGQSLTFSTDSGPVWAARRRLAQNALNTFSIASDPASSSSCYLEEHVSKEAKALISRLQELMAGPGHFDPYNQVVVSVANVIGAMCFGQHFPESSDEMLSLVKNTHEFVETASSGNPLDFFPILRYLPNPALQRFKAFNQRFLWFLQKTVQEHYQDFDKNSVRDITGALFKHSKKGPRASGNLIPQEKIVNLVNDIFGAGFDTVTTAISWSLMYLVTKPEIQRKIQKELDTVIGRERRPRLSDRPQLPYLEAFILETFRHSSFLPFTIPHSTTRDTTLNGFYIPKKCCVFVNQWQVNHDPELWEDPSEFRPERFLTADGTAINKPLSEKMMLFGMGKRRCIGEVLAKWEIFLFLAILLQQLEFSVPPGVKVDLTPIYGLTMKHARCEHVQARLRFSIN
Chain of Cytochrome P450 3A4 (Homo sapiens) (P08684 whole entry, looked up): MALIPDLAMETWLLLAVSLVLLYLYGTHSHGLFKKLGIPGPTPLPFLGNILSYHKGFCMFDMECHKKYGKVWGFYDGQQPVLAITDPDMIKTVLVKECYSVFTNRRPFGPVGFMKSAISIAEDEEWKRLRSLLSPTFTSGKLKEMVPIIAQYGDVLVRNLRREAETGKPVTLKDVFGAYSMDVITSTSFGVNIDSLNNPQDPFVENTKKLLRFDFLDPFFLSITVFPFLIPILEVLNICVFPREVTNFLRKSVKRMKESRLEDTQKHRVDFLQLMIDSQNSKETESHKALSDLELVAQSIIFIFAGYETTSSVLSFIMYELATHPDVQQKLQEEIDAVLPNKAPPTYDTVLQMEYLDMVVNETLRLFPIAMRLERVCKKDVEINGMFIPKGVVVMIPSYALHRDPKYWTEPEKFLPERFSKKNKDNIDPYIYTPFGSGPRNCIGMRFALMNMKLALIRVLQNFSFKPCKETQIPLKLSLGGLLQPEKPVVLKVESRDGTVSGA
Chain of Nuclear receptor subfamily 1 group I member 2 (Homo sapiens) (O75469 whole entry, looked up): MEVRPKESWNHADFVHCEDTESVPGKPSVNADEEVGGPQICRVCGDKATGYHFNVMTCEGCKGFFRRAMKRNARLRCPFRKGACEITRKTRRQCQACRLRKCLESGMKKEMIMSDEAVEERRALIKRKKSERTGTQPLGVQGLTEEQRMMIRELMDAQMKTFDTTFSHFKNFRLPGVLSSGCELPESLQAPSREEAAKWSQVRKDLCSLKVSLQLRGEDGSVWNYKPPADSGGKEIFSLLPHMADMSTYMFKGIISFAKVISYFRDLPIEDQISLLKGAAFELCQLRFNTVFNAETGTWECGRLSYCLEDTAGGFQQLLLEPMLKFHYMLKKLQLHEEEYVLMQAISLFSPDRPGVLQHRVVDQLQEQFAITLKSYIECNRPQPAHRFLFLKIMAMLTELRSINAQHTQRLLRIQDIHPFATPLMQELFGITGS
Chain of Nuclear receptor subfamily 1 group I member 2 (Rattus norvegicus) (Q9R1A7 whole entry, looked up): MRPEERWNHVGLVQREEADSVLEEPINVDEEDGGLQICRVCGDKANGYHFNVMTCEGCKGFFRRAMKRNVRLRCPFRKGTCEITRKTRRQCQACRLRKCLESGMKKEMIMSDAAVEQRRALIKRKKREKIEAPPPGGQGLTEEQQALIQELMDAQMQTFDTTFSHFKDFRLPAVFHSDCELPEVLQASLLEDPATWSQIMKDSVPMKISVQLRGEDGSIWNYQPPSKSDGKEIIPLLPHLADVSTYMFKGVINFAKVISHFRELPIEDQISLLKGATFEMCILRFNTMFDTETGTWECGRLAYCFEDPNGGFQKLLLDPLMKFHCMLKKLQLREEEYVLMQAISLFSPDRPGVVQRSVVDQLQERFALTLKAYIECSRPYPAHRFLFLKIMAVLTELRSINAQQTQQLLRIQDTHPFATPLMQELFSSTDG

As for `NNC(=O)c1cccnc1`, the Potency result in experiment [1], in experiment [2], in experiment [3], in experiment [4], in [5] and in experiment [6] was “inactive” in each case. For the same molecule, the Potency result in [8], in experiment [9], in [10], in [11] and in [14] was “inactive” in each case. The Potency in [7] was 27.4 µM (active); in experiment [12], 71.3 µM (active); in experiment [13], 12.7 µM (active); in experiment [15] it was 2.53 µM (active).
Turning to `CCCCNP(N)(N)=S`, the Potency entry in experiment [1], in [2], in experiment [3], in experiment [4], in experiment [5] and in [6] was “inactive” each time. Also, the Potency result in experiment [7], in experiment [8], in experiment [9], in experiment [10], in [11] and in experiment [13] was “inactive” in each case. The Potency entry in experiment [15] is “inactive”. Also, the values for the Potency in [12] and in experiment [16] were 50.2 µM (active) and 35.6 µM (active), respectively.
`NC(=O)C(Cl)(Cl)Cl`: the Potency result in experiment [1], in experiment [2], in [3], in experiment [4], in experiment [5] and in [6] was “inactive” each time. Also, the Potency result in [7], in experiment [8], in experiment [9], in experiment [10], in [17] and in [12] was “inactive” throughout. Also, the Potency result in experiment [16], in experiment [14] and in experiment [15] was “inactive” throughout.
For `CCCCCC[N+](=O)[O-]`, the Potency result in [1], in experiment [2], in experiment [3], in experiment [4], in experiment [5] and in [6] was “inactive” in each case. For the same molecule, the Potency result in [14] was “inactive”.
Consider `O=C1NCN(c2ccccc2)C12CCN(CCCOc1ccc(F)cc1)CC2`, for which the Potency in [1] was 6.01 µM (active); in experiment [2], 6.68 µM (active); in experiment [4], 26.6 µM (active); in experiment [6], 7.5 µM (active); in experiment [7], 5.96 µM (active); in [17] it was 0.347 µM (active). Also, the Potency in experiment [14] was 0.601 µM (active). For the same molecule, the Potency result in experiment [3], in experiment [19], in experiment [20], in [8], in [9] and in experiment [10] was “inactive” each time. Besides, the Potency entry in experiment [11], in experiment [12], in experiment [16], in experiment [13] and in [15] was “inactive” in each case. Also, in experiment [18], the max activation is -0.12%.
On to `CCOC(=O)COc1cc(-c2nn(C)c(OC(F)F)c2Cl)c(F)cc1Cl`, for which the Potency result in [1], in [2], in experiment [3], in experiment [4], in experiment [5] and in experiment [6] was “inactive” throughout. The Potency result in [8], in experiment [9] and in experiment [10] was “inactive” each time. For the same molecule, the values for the Potency in experiment [12], in experiment [16] and in experiment [13] were 31.7 µM (active), 6.33 µM (active) and 1.78 µM (active), respectively.
`Nc1nc(N)nc(N)n1`: the Potency entry in experiment [1], in experiment [2], in [3], in [4], in experiment [5] and in experiment [6] was “inactive” each time. Moreover, the Potency entry in experiment [7], in experiment [8], in experiment [9], in [10], in experiment [17] and in experiment [16] was “inactive” in each case. Moreover, the Potency result in [14] and in [15] was “inactive” in each case. Moreover, the Potency in [13] is 31.8 µM (active).
Regarding `NC(=O)CI`, the Potency result in experiment [1], in experiment [2], in experiment [3], in experiment [4], in experiment [5] and in experiment [6] was “inactive” in each case. The Potency result in experiment [8], in [9], in experiment [10], in experiment [14] and in experiment [15] was “inactive” each time. The Potency was 69.1 µM (active) in experiment [7]; 63.8 µM (active) in experiment [17]; 80.4 µM (active) in experiment [12]; 63.8 µM (active) in [16]; 35.9 µM (active) in experiment [13].
